This note sets out measurements from PubChem BioAssay.

Activity calls are given as the source filed them. Unless noted, how the calls were made is not given here.

Test [1] can be described thus: resazurin metabolic signal in HepG2 cells – cell-based, resazurin fluorescence, 24 h, PK04 Diversity Set, profiling panel (AID 1172). Further: test concentration not given here. The settings on record: HepG2 viability, higher = more signal. On the technique in general: The colour change of resazurin is a common sign of viable cells or microbes.
Test [2] in a line: budding yeast growth changes without added modifier – OD600, strain BY4716, 24 h, basal condition, primary screen (AID 1173). Particulars: S. cerevisiae BY4716 growth, OD600, 24 h; higher = more signal, called active from +8 up or from −8 down.
The nature of test [3]: viability profiling in MM1S myeloma cells – cell-based, resazurin fluorescence, basal, 24 h, PK04 Diversity Set, profiling panel (AID 1174).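 Further: MM1S multiple myeloma cell line; test concentration not given here.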 The settings on record: higher = more signal, called active from +8 up or from −8 down.
Test [4] has as its target Dihydroorotate dehydrogenase (quinone), mitochondrial (Plasmodium falciparum (isolate 3D7)) (UniProt Q08210). The test is described as follows: inhibition of P. falciparum DHODH – biochemical, C-terminal His tag, absorbance 600 nm, primary screen (AID 1175).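 Further: recombinant parasite enzyme with a five histidine tag at its C terminus; test concentration not given here.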 The settings on record: PfDHODH enzyme, DCIP absorbance 600 nm; higher = more signal, called active from +8 up or from −8 down.

Test [5] can be described thus: inhibition of PAO1 biofilm formation – strain PAO1, LB-PBS medium, absorbance 600 nm, primary screen (AID 1176). Further: test concentration not given here. Particulars: P. aeruginosa PAO1 growth/biofilm, A600, 12 h; higher = more signal.
Test [6] in a line: growth modulation of vineyard yeast isolate – strain RM11-1a, OD600, basal, 24 h, primary screen (AID 1177).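 Further: cultures grown under basal conditions with no added stressor; test concentration not given here.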 Particulars: S. cerevisiae RM11-1a growth, OD600, 24 h; higher = more signal, called active from +8 up or from −8 down.
A short description of test [7]: growth of efflux-deficient E. coli DRC39 – strain DRC39, OD650, 24 h, E. coli filamentation inducers, primary screen (AID 1178).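 Further: growth measured as culture turbidity by optical density at 650 nm; test concentration not given here.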 The settings on record: E. coli DRC39 acrAB, higher = more signal, called active from +8 up or from −8 down.
Test [8] can be described thus: growth of efflux-deficient E. coli DRC39 – strain DRC39, OD650, 48 h, E. coli filamentation inducers, primary screen (AID 1179).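 Further: screen aims at cell division blockers that make cells filament.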 Particulars: E. coli DRC39 delta-acrAB growth, higher = more signal, called active from +8 up or from −8 down.
Test [9] in a line: viability profiling in RPMI8226 myeloma cells – cell-based, resazurin fluorescence, basal, 24 h, PK04 Diversity Set, profiling panel (AID 1180).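 Further: RPMI8826 multiple myeloma cell line at 5000 cells per well; test concentration not given here.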 The settings on record: higher = more signal.
The target of test [10] is E3 ubiquitin-protein ligase XIAP (Homo sapiens) (UniProt P98170). The test is described as follows: small molecules binding XIAP protein – biophysical, small-molecule microarray, fluorescence 635 nm, primary screen (AID 1181).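 Further: score merges 667 nm emission and signal to noise over triplicate slides.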 Particulars: higher = more signal.
Sequence of E3 ubiquitin-protein ligase XIAP (Homo sapiens) (P98170 whole entry, looked up): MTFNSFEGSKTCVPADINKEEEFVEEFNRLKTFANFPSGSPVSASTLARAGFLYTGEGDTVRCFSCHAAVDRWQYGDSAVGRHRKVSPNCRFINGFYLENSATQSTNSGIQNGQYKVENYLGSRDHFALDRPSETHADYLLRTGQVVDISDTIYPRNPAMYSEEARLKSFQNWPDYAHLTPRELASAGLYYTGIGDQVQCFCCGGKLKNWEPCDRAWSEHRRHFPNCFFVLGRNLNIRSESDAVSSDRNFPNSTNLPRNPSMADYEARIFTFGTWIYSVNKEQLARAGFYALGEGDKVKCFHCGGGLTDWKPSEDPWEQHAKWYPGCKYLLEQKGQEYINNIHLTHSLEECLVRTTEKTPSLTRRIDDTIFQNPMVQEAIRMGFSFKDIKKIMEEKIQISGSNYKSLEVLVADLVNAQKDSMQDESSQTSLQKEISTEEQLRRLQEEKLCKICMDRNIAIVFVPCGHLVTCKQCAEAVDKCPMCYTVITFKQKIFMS

Sequence of Dihydroorotate dehydrogenase (quinone), mitochondrial (Plasmodium falciparum (isolate 3D7)) (Q08210 whole entry, looked up): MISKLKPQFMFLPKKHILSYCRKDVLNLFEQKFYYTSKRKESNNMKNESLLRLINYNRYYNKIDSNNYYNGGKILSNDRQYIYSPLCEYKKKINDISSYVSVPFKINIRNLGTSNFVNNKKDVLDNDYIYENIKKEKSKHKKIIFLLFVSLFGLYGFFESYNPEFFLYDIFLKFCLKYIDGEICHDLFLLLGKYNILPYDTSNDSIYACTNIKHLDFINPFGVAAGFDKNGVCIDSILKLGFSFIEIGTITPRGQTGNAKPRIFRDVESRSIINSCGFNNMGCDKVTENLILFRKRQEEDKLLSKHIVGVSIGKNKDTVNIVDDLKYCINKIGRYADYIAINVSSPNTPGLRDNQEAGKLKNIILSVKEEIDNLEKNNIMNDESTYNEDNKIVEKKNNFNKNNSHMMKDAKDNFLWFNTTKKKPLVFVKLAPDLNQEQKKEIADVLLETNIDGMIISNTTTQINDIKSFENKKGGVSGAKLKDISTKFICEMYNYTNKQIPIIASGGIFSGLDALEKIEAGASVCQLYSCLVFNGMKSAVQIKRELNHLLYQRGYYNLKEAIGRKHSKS

For `CCOC(=O)[C@H](CC(C)C)NC(=O)CCC1CC(OC(=O)NCc2cccc3ccccc23)CC2(CCCC(COC(=O)NCc3cccc(C(F)(F)F)c3)O2)O1` (stereo not given in full), the z-score in test [1] is -0.189; in test [2] it was -0.31 (inactive); in [3], 0.0223 (inactive); in test [5], 0.687 (inactive); in test [6], 0.388 (inactive); in test [7], 0.939 (inactive). Also, the z-score in [8] is 1.08 (inactive); in test [9], 0.639. The figures for the composite z-score in test [4] and in test [10] were -0.161 (inactive) and -0.206, respectively.
On to `O=C1C[C@@H](O)[C@@H](O)[C@@H]2[C@@H]3C(=O)N(c4cccc(Oc5ccccc5)c4)C(=O)[C@@H]3CC[C@H]12`, for which the z-score is 0.0515 in test [1]; 0.251 (inactive) in test [2]; 0.0257 (inactive) in test [3]; -0.601 (inactive) in test [5]; 0.132 (inactive) in test [6]; -0.539 (inactive) in test [7]. The z-score in [8] is -0.389 (inactive); in [9], 0.0381. Further, the composite z-score is 0.0371 (inactive) in test [4] and -0.0448 in test [10].
For `CC(=O)OC[C@H]1O[C@H](C#Cc2ccccc2)C=C[C@@H]1OC(C)=O`, the z-score in test [1] is -0.153; in test [2], -2.26 (inactive); in [3], -5.37 (inactive); in [5], -0.339 (inactive); in test [6], -0.14 (inactive); in [7] it was 0.731 (inactive). Besides, the z-score in [8] is 0.414 (inactive); in test [9], -2.61. Besides, the composite z-score is -0.0765 (inactive) in test [4] and -0.13 in test [10].
Take `COC(=O)[C@H](C)NC(=O)CCC1CC(OC(=O)NCc2ccc3c(c2)OCO3)CC2(CCCC(COC(=O)NCCc3ccccc3OC)O2)O1` (stereo not given in full): the z-score was -0.134 in test [1]; -0.148 (inactive) in test [2]; -0.344 (inactive) in test [3]; 0.238 (inactive) in test [5]; 0.0525 (inactive) in test [6]; 0.775 (inactive) in test [7]. For the same compound, the z-score was 0.451 (inactive) in test [8] and -0.229 in test [9]. Also, the composite z-score in test [4] is -1.07 (inactive); in [10], -0.252.
In the case of `CCN1C(=O)[C@H]2[C@H]3[C@H](O)[C@H](O)CC(=O)[C@H]3CC[C@H]2C1=O`, the z-score was -0.195 in test [1]; -0.286 (inactive) in test [2]; -0.242 (inactive) in [3]; -0.543 (inactive) in test [5]; -0.896 (inactive) in test [6]; -0.519 (inactive) in test [7]. Besides, the z-score is -0.177 (inactive) in test [8] and -0.0216 in test [9]. In addition, the composite z-score is -0.794 (inactive) in [4] and -0.0476 in [10].
On to `O=C1C[C@@H](O)[C@@H](O)[C@@H]2[C@@H]3C(=O)N(Cc4ccc5c(c4)OCO5)C(=O)[C@@H]3CC[C@H]12`, for which the z-score was 0.201 in test [1]; 0.0442 (inactive) in test [2]; -0.0254 (inactive) in test [3]; -0.0121 (inactive) in test [5]; -0.545 (inactive) in test [6]; -0.494 (inactive) in [7]. Moreover, the figures for the z-score in test [8] and in test [9] were -0.389 (inactive) and -0.0372, respectively. Besides, the composite z-score is -0.564 (inactive) in test [4] and -0.152 in test [10].
As for `C[C@H]1COC(=O)[C@@H]2CCCN2C(=O)[C@@H](C)COC(=O)[C@H](Cc2ccccc2)NC1=O`, the z-score was 0.409 in test [1]; 0.0852 (inactive) in test [2]; -0.208 (inactive) in [3]; -0.348 (inactive) in test [5]; -0.231 (inactive) in test [6]; 0.0861 (inactive) in test [7]. In addition, the results for the z-score in test [8] and in test [9] were 0.503 (inactive) and 0.586, respectively. The figures for the composite z-score in test [4] and in test [10] were -0.926 (inactive) and 1.05, respectively.
Take `CCc1cc2c(nc1CC)CCN(CCC(C)=NO[C@H](C)c1cn([C@H](CO)Cc3ccccc3)nn1)C2`: the z-score is -0.605 in test [1]; -0.0397 (inactive) in test [2]; -0.376 (inactive) in test [3]; -0.503 (inactive) in [5]; -0.0857 (inactive) in test [6]; -1.4 (inactive) in test [7]. Also, the figures for the z-score in test [8] and in test [9] were -1.17 (inactive) and -0.162, respectively. For the same compound, the results for the composite z-score in test [4] and in test [10] were 1.07 (inactive) and 0.204, respectively.
Turning to `CC(C)=NO[C@H](C)c1cn([C@H](CO)Cc2ccccc2)nn1`, the z-score is 0.0622 in test [1]; -0.489 (inactive) in [2]; -0.11 (inactive) in [3]; 0.204 (inactive) in test [5]; -0.493 (inactive) in [6]; 0.517 (inactive) in test [7]. The z-score in test [8] is -1.91 (inactive); in test [9] it was 0.672. Besides, the composite z-score in test [4] was -0.784 (inactive); in test [10] it was -0.0538.
As for `C=CC1=C[C@H](O)[C@@H]2O[C@@H]2C12OCCCO2`, the z-score in test [1] is 0.257; in test [2] it was 0.301 (inactive); in [3] it was -0.458 (inactive); in test [5], 0.262 (inactive); in [6], -0.838 (inactive); in test [7], 0.451 (inactive). Further, the z-score in test [8] is 0.489 (inactive); in test [9], -0.38. For the same compound, the composite z-score in test [4] was 0.695 (inactive); in test [10], -0.03.
With `O=C(NN=C1C[C@@H](O)[C@@H](O)[C@@H]2[C@@H]3C(=O)N(C[C@@H]4CCCO4)C(=O)[C@@H]3CC[C@@H]12)OCc1ccccc1`, the z-score in test [1] was 0.0986; in test [2] it was -0.485 (inactive); in test [3], 0.169 (inactive); in test [5], 0.328 (inactive); in [6], -1.49 (inactive); in test [7] it was -0.0573 (inactive). The z-score was 0.118 (inactive) in test [8] and -0.111 in [9]. Besides, the results for the composite z-score in test [4] and in test [10] were -2.17 (inactive) and 0.0623, respectively.
On to `COc1cccc([C@H]2Oc3ccc(OC)cc3C(=NOC[C@@H](C)[C@H](OCc3ccccc3)C(C)C)[C@@H]2O)c1`, for which the z-score was -0.214 in test [1]; 0.635 (inactive) in [2]; -0.0524 (inactive) in test [3]; 0.347 (inactive) in test [5]; 0.846 (inactive) in test [6]; 0.221 (inactive) in [7]. The values for the z-score in test [8] and in test [9] were -1.18 (inactive) and 0.0541, respectively. For the same compound, the composite z-score in test [4] was -0.212 (inactive); in test [10], 0.0015.
As to `CO[C@H]1COC(=O)[C@@H](C)COC(=O)[C@H](C)NC(=O)CC=C[C@H]1C`, the z-score is 0.926 in test [1]; -0.916 (inactive) in [2]; 0.433 (inactive) in test [3]; -1.13 (inactive) in test [5]; -0.212 (inactive) in [6]; 0.618 (inactive) in [7]. For the same compound, the z-score in test [8] was -0.539 (inactive); in [9], 0.351. Besides, the composite z-score in [4] was 0.289 (inactive); in test [10], -0.327.
